Measurements reported in PubChem BioAssay (EPA / NIEHS).
Results filed as inconclusive are left out. Calls of active or inactive are those of the source. The calls were made as follows, unless noted: active = hit-call score of the fitted dose curve at least 0.9, where 1 is the maximum; inactive = score below 0.9.

Columns and labels:
[1] = read-out: Tumor necrosis factor receptor 1 (TNFRSF1A), TNFRSF1A (gene 7132); experiment: LTEA_HepaRG_TNFRSF1A: Life Technologies and Expression Analysis (LTEA) Assay for Tumor necrosis factor receptor 1 (TNFRSF1A) using HepaRG (AID 2283535); conditions: mRNA level, 48 h; actives raise or lower the signal
Method in brief: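 Differentiated human HepaRG cells were exposed in duplicate for 48 h in serum-free induction medium to eight concentrations (top 100 uM, half-log steps, 0.5% DMSO). TNFRSF1A mRNA was quantified by qRT-PCR, normalized to ACTB, GAPDH and POLR2A, then fitted bidirectionally against DMSO.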

[2] = read-out: Thyroid Hormone Responsive (THRSP), THRSP (gene 7069); experiment: LTEA_HepaRG_THRSP: Life Technologies and Expression Analysis (LTEA) Assay for Thyroid Hormone Responsive (THRSP) using HepaRG (AID 2283536); conditions: mRNA level, 48 h; actives raise or lower the signal
Method in brief: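 mRNA induction or loss relative to 0.5% DMSO vehicle was fitted bidirectionally across an eight-point curve whose highest exposure was 100 uM. Human HepaRG liver cells received chemicals in duplicate over 48 h before RNA extraction.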

[3] = read-out: Cellular tumor antigen p53 (Homo sapiens) (UniProt P04637); experiment: LTEA_HepaRG_TP53: Life Technologies and Expression Analysis (LTEA) Assay for Tumor Protein P53 (TP53) using HepaRG (AID 2283537); conditions: mRNA level, 48 h; actives raise or lower the signal
Method in brief: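 Gain or loss of TP53 mRNA signal is scored relative to 0.5% DMSO after 48 h chemical treatment of HepaRG liver cells, tested in duplicate at eight half-log concentrations up to 100 uM.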

[4] = read-out: UDP glucuronosyltransferase (UGT1A1), UGT1A1 (gene 54658); experiment: LTEA_HepaRG_UGT1A1: Life Technologies and Expression Analysis (LTEA) Assay for UDP glucuronosyltransferase (UGT1A1) using HepaRG (AID 2283538); conditions: mRNA level, 48 h; actives raise or lower the signal
Method in brief: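 Differentiated human HepaRG cells in serum-free induction medium were exposed in duplicate for 48 h to eight half-log concentrations up to 100 uM in 0.5% DMSO. UGT1A1 mRNA was quantified by TaqMan qRT-PCR, normalized to ACTB, GAPDH and POLR2A, and fitted bidirectionally against DMSO.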

[5] = read-out: UDP glucuronosyltransferase (UGT1A6), UGT1A6 (gene 54578); experiment: LTEA_HepaRG_UGT1A6: Life Technologies and Expression Analysis (LTEA) Assay for UDP glucuronosyltransferase (UGT1A6) using HepaRG (AID 2283539); conditions: mRNA level, 48 h; actives raise or lower the signal
Method in brief: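 Human HepaRG cells were dosed for 48 h in serum-free induction medium with 0.5% DMSO vehicle, eight-point half-log series from 100 uM, in duplicate. UGT1A6 mRNA was measured by qRT-PCR, normalized to ACTB, GAPDH, POLR2A, and fitted bidirectionally against DMSO.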

[6] = read-out: X-box binding protein 1 (XBP1), XBP1 (gene 7494); experiment: LTEA_HepaRG_XBP1: Life Technologies and Expression Analysis (LTEA) Assay for X-box binding protein 1 (XBP1) using HepaRG (AID 2283540); conditions: mRNA level, 48 h; actives raise or lower the signal
Method in brief: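 Differentiated human HepaRG cells in serum-free induction medium were exposed in duplicate for 48 h to eight half-log concentrations up to 100 uM in 0.5% DMSO. XBP1 mRNA was quantified by qRT-PCR, normalised to ACTB, GAPDH and POLR2A, with bidirectional fitting against DMSO.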

[7] = LTEA_HepaRG_LDH_cytotoxicity: Cytotoxicity Assessment in the Life Technologies and Expression Analysis (LTEA) Assay (AID 2283563; active = hit-call score of the fitted dose curve at least 0.9, where 1 is the maximum;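 as to AC50: LDH activity released into spent culture medium as a marker of cell death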)
Method in brief: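 Differentiated human HepaRG cells, plated 48 h beforehand, were switched to serum-free induction medium and exposed for 48 h to eight half-log concentrations (top 100 uM) in 0.5% DMSO. LDH was measured in spent medium; activity was fitted relative to DMSO vehicle.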

TIMP1, TIMP1 (gene 7076) = experiment: LTEA_HepaRG_TIMP1: Life Technologies and Expression Analysis (LTEA) Assay for TIMP1 using HepaRG (AID 2283534); conditions: mRNA level, 48 h; actives raise or lower the signal;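 also: TaqMan qRT-PCR signal normalized to ACTB GAPDH and POLR2A housekeeping genes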
Method in brief: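 Differentiated human HepaRG cells in serum-free induction medium were exposed 48 h to chemicals (8 half-log concentrations, top 100 uM, 0.5% DMSO). TIMP1 mRNA was quantified by TaqMan qRT-PCR, normalized to ACTB/GAPDH/POLR2A; bidirectional fit versus DMSO.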

[8] = ATG_XTT_Cytotoxicity: Cytotoxicity Assessment in the Attagene TRANS-FACTORIAL HepG2 Assay (AID 2283584; active = hit-call score of the fitted dose curve at least 0.9, where 1 is the maximum)
Method in brief: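 HepG2 human liver cells, transiently transfected with multiple GAL4-UAS reporter units, were dosed and read at 24 h by XTT as cell number. Loss of signal was fitted relative to DMSO negative control baseline.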

[9] = TOX21_p53_BLA_p2_viability: Viability Assessment in the Tox21 HCT-116 p53 Agonism Beta-lactamase Assay, Phase 2 (AID 2283591; active = hit-call score of the fitted dose curve at least 0.9, where 1 is the maximum;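 also: compound exposure lasted 16 h at 37 °C; actives lower the ATP signal meaning cytotoxicity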)
Method in brief: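 Cytotoxicity readout: CellTiter-Glo ATP luminescence, 30 min at room temperature, after the beta-lactamase read. Cells were HCT116 exposed 16 h at 37C to compounds pin-transferred at 217-fold dilution from DMSO stocks.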

Measured: AC50

Cellular tumor antigen p53 (Homo sapiens), sequence (P04637 whole entry, looked up): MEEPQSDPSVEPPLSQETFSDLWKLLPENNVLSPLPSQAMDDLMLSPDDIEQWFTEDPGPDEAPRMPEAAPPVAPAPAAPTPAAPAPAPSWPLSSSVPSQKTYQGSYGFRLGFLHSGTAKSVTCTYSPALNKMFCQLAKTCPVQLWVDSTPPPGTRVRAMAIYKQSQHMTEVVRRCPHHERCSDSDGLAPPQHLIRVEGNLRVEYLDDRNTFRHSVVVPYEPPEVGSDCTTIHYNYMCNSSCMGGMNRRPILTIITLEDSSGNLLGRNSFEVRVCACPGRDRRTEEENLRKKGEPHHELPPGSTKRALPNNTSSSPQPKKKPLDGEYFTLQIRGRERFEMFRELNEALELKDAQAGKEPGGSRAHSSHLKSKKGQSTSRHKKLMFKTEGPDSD

CC[C@@H]1C[C@H](N(Cc2cc(C(F)(F)F)cc(C(F)(F)F)c2)C(C)=O)c2cc(C(F)(F)F)ccc2N1C(=O)OC(C)C
active: [4] 0.546 µM
not listed: TIMP1, TIMP1 (gene 7076) | [8] | [9]
inactive: all other assays above

O=C1CCC(C2CCCCC2)CC1
inactive: all assays above

CCCCCCCCN(C)CCCCCCCC
not listed: TIMP1, TIMP1 (gene 7076) | [8] | [9]
inactive: all other assays above

COc1cccc([C@H](O)C2CCN(CCc3ccc(F)cc3)CC2)c1OC
not listed: TIMP1, TIMP1 (gene 7076) | [8]
inactive: all other assays above

Cc1oc2c(NC(=O)c3c(Cl)cccc3Cl)cccc2c1C(C)(C)O
active: [2] 86.8 µM | [3] 82.1 µM | [4] 50 µM | [5] 46.9 µM | [6] 11.3 µM
inactive: [1] | [8] | [9]

O=C1c2ccccc2C(=O)N1CCc1noc(-c2ccc(CN3CCCCCC3)s2)n1
active: [4] 17.8 µM
not listed: TIMP1, TIMP1 (gene 7076)
inactive: all other assays above

NC(=O)c1nc(-c2cccc(-c3cc(F)ccc3OCC(F)(F)C(F)(F)F)c2)n[nH]1
active: [4] 15.8 µM | [5] 50 µM | [7] 76.1 µM | [9] 65.9 µM
inactive: [1] | [2] | [3] | [6]

O=C1O[C@H]([C@@H](O)CO)C(O)=C1O
not listed: [6] | TIMP1, TIMP1 (gene 7076)
inactive: all other assays above

c1ccc2ccccc2c1
active: [4] 17.4 µM
not listed: TIMP1, TIMP1 (gene 7076)
inactive: all other assays above

O=C(O)Cn1c(=O)n(Cc2ccc(Br)cc2F)c(=O)c2ccc(Cl)cc21
active: [2] 10.3 µM | [4] 17.7 µM
not listed: TIMP1, TIMP1 (gene 7076) | [8]
inactive: all other assays above
